# Only some compounds are listed: those with a hit (about 19% of all), similar ones and a draw of the others.
# DT40 TDP1 CPT = qHTS for Inhibitors of human tyrosyl-DNA phosphodiesterase 1 (TDP1): qHTS in cells in presence of CPT; chicken DT40 Tdp1-/-;hTDP1 cells + 20 nM CPT, ATP luminescence, 48 h; Potency, µM (titrated, usually from 46.2 µM), for the others: at the highest dose activity change, negative = growth inhibition, hits mostly inhibitors; actives 12% (n = 420,000); AID 686979, 2013; note: nearly all actives have a fitted effect of over 55% in size
#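 Chicken DT40 Tdp1-/- cells stably complemented with human TDP1 were seeded at 400 cells/well in medium containing 20 nM camptothecin, exposed to pin-transferred compounds, and grown at 37 °C for at least 48 hr. Viability was read as ATP luminescence.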
# TDP1 cell noCPT = qHTS for Inhibitors of human tyrosyl-DNA phosphodiesterase 1 (TDP1): qHTS in cells in absence of CPT; DT40 Tdp1-/- hTDP1 cells, no CPT, ATP luminescence, 48 h; Potency, µM (top dose mostly 46.2 µM), without a hit: top-dose activity change, negative = growth inhibition, hits mostly inhibitors; actives 15% (n = 420,000); AID 686978, 2013; note: nearly all actives have a fitted effect of over 55% in size
#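 Chicken DT40 Tdp1-/- cells complemented with human TDP1, screened without camptothecin (DMSO vehicle only), 400 cells/well. Compounds pin-transferred, cells incubated at 37 °C for at least 48 hr. Growth read as ATP-dependent luminescence (CellTiter-Glo, 30 min at RT).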
# HT1080-NT tox = qHTS for induction of synthetic lethality in tumor cells producing 2HG: qHTS for the HT-1080-NT fibrosarcoma cell line; HT-1080-NT fibrosarcoma viability, CellTiter-Glo ATP luminescence, 48 h; Potency, µM (top dose mostly 46.1 µM), for inactives: at the highest dose activity, negative = less viability, usual class: cytotoxic; AID 686970, 2013; actives 1.6% (n = 360,000);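 note: NT is the 2HG producing partner of a matched IDH1 knockdown line; 0% = DMSO-treated cells and -100% = media-only wells without cells; nearly all actives have a fitted effect of over 55% in size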
#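 HT-1080-NT fibrosarcoma cells (2HG-overproducing), 750 cells/well in RPMI with 5% FBS, dosed after 2 h and incubated 48 h at 37C. CellTiter-Glo luminescence normalized to DMSO and no-cell wells; concentration-response curves fitted and classed.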
# KB-3-1 tox = qHTS assay for MDR1-selective chemotherapeutics: Primary screen using the parental adenocarcinoma cell KB-3-1 | KB-3-1 viability, CellTiter-Glo ATP luminescence, 72 h | Potency, µM (top dose mostly 46.1 µM), actives largely listed as cytotoxic | actives 1.4% (n = 400,000) | AID 1347075, 2019; note: nearly all actives have a fitted effect of over 60% in size
#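 72 h, 37 °C compound treatment of KB-3-1 parental cells; CellTiter-Glo added, 10 min, luminescence read. Data corrected against DMSO-only plates and normalized before curve fitting.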
# KB-V1 cytotox = qHTS assay for MDR1-selective chemotherapeutics: Primary screen using the drug-selected MDR subline cells KB-V1 | Potency, µM (top dose mostly 46.1 µM), actives largely listed as cytotoxic | AID 1347076, 2019 | actives 3.4% (n = 400,000) | KB-V1 MDR cells viability, CellTiter-Glo, 72 h; note: nearly all actives have a fitted effect of over 60% in size
#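 Compound-treated KB-V1 multidrug-resistant cells, 72 h, 37 degrees C; viability by CellTiter-Glo. Fitted qHTS curves give the values.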
# HT1080 IDH1KD tx = qHTS for induction of synthetic lethality in tumor cells producing 2HG: qHTS for the HT-1080-IDH1KD cell line. actives 2% (n = 360,000). Potency, µM (doses to about 46.1 µM), for the others: at the top dose activity, negative = toxicity, hits mostly cytotoxic. AID 686971, 2013. HT-1080 IDH1 knockdown viability, ATP luminescence, 48 h;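 note: 0% = DMSO wells and -100% = cell-free medium wells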
#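 Cytotoxicity counter-line: IDH1KD HT-1080, 48 h, CellTiter-Glo. Curves classed by r2, magnitude and activity.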
# Numbers without * were called inactive; i = inactive; ? = inconclusive; · = no result shown; [ ] = another dose, or the depositor's remark. Calls come from the whole dose curve; as a rule, active = well fitted curve in the direction sought with a large enough effect; inconclusive = small, poorly fitted or top-dose-only effect, or another doubt; inactive = no such curve, though single readings can be large; an effect the other way counts as inactive or inconclusive. Unless noted, % is set by controls: 0 for no effect and ±100 for the full control effect; potency is the fitted concentration of half-maximal effect.
SMILES,DT40 TDP1 CPT,TDP1 cell noCPT,HT1080-NT tox,KB-3-1 tox,KB-V1 cytotox,HT1080 IDH1KD tx
CCOC(=O)c1ccccc1NC(=O)c1c(-c2ccccc2)noc1C,9.2µM*,4.6µM*,·,?,?,·
CCCCC[C@H](O)/C=C/C=C\C=C\C=C\[C@@H](O)[C@@H](O)CCCC(=O)O,-2%[0.628 µM],0%[0.628 µM],·,·,·,·
O=C(NCC(c1ccco1)N1CCCCC1)c1ccc([N+](=O)[O-])s1 (configuration not stated),18µM*,23µM*,-7%,?,?,-5%
Cc1c(C(=O)NCCc2ccccc2)oc2ccc(S(=O)(=O)N3CCOCC3)cc12,-24%,?,-11%,i,i,-1%
CC(=O)N1c2ccccc2C(=O)C1N1CCN(c2cccc(C(F)(F)F)c2)CC1 (configuration not stated),?,?,·,i,?,·
CN(C)C(=O)CN1C(=O)NC2(CCCc3ccccc32)C1=O (configuration not stated),-4%,21%,-2%,i,?,0%
CSc1cccc(NC(=O)Cn2ncn3c(cc4ccccc43)c2=O)c1,-3%,?,·,·,·,·
C=CCN=C1N[C@@H](c2ccccc2)C(C(=O)OC)=C(C)N1CCOC,-27%,-23%,14%,i,i,1%
CN(C)CCCNc1nc2cc(-c3cncnc3)sc2c(=O)n1C,-29%,-27%,8%,i,i,23%
CCOC(=O)c1ccccc1NC(=O)Cn1c(=O)n(-c2ccc(CC)cc2)c(=O)c2c(C)c(C(=O)N(C)C)sc21,8.2µM*,12µM*,·,·,·,·
CC(C)c1ccc(NC(=O)CN2C(=O)COc3ccc(S(=O)(=O)N4CCCCC4)cc32)cc1,?,23µM*,·,·,·,·
CC1(c2nnc(-c3ccccc3)o2)CC(c2ccc([N+](=O)[O-])cc2)=NO1 (configuration not stated),?,18µM*,-4%,10µM*,21µM*,-19%
CCOC(=O)N1CCN(S(=O)(=O)N2CCCC(C(=O)NC(C)c3ccccc3)C2)CC1 (configuration not stated),-24%,-4%,17%,i,i,-2%
CCN(CC)C(=O)c1sc(NC(=O)C2c3ccccc3Oc3ccccc32)c(C(=O)OC(C)C)c1C,?,0.12µM*,·,i,i,·
CCc1ccc(N(CC)C(=O)Cn2cnc3sc(C)c(S(=O)(=O)N4CCN(c5ncccn5)CC4)c3c2=O)cc1,5%,5%,·,i,i,·
Cc1ccc(NC(=O)Cn2cnc3sc(C(=O)O)c(C)c3c2=O)cc1Cl,-8%,5%,·,i,i,·
CCOC(=O)C1=NN(c2ccc(C)cc2)C2(S1)SC(C(C)=O)=C(C)N2c1ccccc1 (configuration not stated),?,21µM*,-2%,?,?,-14%
Cc1ccc(S(=O)(=O)N(CC(=O)NCc2ccncc2)C2CCCCC2)cc1,12µM*,9.2µM*,1%,i,i,1%
OC1CCN(c2c3c(nc4cc(-c5cccc(F)c5)nn24)CCCC3)CC1,16µM*,21µM*,0%,i,i,-3%
C=CC[C@@H](CC(=O)OC(C)(C)C)C(=O)OC[C@H]1CCCN1C(=O)[C@@H](CC=C)CC(=O)NCCO,-3%,-24%,13%,i,i,19%
COc1ccc2c(C)nc(N/C(N)=N/S(=O)(=O)c3ccc(C)cc3)nc2c1,?,?,-22%,i,i,-22%
CCC1(c2ccc(F)cc2)NC(=O)N(CC(=O)Nc2ccc(-c3nc4ccc(C)cc4s3)cc2)C1=O (configuration not stated),13µM*,6.5µM*,?,i,i,?
Cc1ccc2nc(SC(C(=O)c3ccccc3)c3ccccc3)nc(C)c2c1 (configuration not stated),?,15µM*,-7%,i,?,-2%
CCOc1ccccc1NC(=O)CSc1c(C)cnc2c1c(=O)n(C)c(=O)n2C,?,?,·,i,i,·
Nc1nc2c(ncn2[C@@H]2O[C@H](CNC(=O)[C@H](N)Cc3ccccc3)[C@@H](O)[C@H]2O)c(=O)[nH]1,-9%,-1%,7%,i,i,11%
SMILES,DT40 TDP1 CPT,TDP1 cell noCPT,HT1080-NT tox,KB-3-1 tox,KB-V1 cytotox,HT1080 IDH1KD tx
O=C(N[C@@H](Cc1ccccc1)C(=O)N1CCC2(CC1)NCCc1[nH]cnc12)c1cccc(Br)c1,10µM*,6.5µM*,?,i,?,?
CCOc1ccccc1NC(=O)COc1coc(CN2CCc3ccccc32)cc1=O,?,?,-4%,i,i,-3%
O=C(c1ccc(F)cc1F)N1CCCC(c2nc(-c3ccc(F)cc3)no2)C1 (configuration not stated),?,18µM*,-16%,i,?,-7%
CCN1C(=O)c2cccc3c(S(=O)(=O)N(C(=O)c4ccncc4)c4ccc(OC)cc4)ccc1c23,?,?,1%,i,?,0%
CCOC(=O)c1c(NC(=O)/C=C/c2ccc3c(c2)OCO3)sc(C)c1CC,-18%,?,-2%,21µM*,i,-6%
CCOC(=O)c1ccc(-c2c(C(=O)OCC)oc3cc(O)c(CC)cc3c2=O)o1,15µM*,12µM*,4%,i,i,-4%
CC(C)Oc1ccc(CN2CCCC(CO)(Cc3ccc(F)cc3)C2)cc1 (configuration not stated),?,?,?,i,i,29µM*
Cc1cc(Cl)ccc1OC(C)C(=O)Nc1ccccc1N1CCOCC1 (configuration not stated),?,?,0%,i,?,-16%
N#Cc1cc([N+](=O)[O-])ccc1Oc1cccc(/C=N/NC(=O)c2cccc(Cl)c2)c1,?,21µM*,-24%,?,i,-25%
OCCN1CCN(c2nc(-c3ccccc3)c3cc(Cl)ccc3n2)CC1,?,23µM*,?,?,i,?
